This note sets out measurements from PubChem BioAssay (NCATS).

Results filed as inconclusive are left out. Entries that show only a call come without a potency. Activity calls are given as the source filed them. Calls come from the whole dose curve; as a rule, active = well fitted curve in the direction sought with a large enough effect; inconclusive = small, poorly fitted or top-dose-only effect, or another doubt; inactive = no such curve, though single readings can be large; an effect the other way counts as inactive or inconclusive.

Phosphoglycerate kinase, glycosomal (Trypanosoma brucei brucei), sequence (P07378 whole entry, looked up): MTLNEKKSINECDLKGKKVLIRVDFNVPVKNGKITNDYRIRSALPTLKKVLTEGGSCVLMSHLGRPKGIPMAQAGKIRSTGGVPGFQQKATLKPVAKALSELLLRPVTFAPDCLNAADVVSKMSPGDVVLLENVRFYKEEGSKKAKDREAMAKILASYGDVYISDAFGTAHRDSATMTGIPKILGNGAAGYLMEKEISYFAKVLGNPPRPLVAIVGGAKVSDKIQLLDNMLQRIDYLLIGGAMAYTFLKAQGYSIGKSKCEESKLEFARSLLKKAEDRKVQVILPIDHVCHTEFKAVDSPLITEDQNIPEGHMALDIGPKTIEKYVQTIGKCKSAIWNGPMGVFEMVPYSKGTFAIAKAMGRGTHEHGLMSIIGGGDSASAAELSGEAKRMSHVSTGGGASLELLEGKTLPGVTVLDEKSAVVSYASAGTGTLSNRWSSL

In the first test the target is Phosphoglycerate kinase, glycosomal (Trypanosoma brucei brucei) (UniProt P07378). Nature of the test: qHTS Validation Assay to Find Inhibitors of Phosphoglycerate Kinase (AID 504547). The following applies: enzymatic PGK inhibition, coupled luminescence read-out; series mostly up to 57.5 µM. The method, boiled down:
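In TEA buffer (100mM, pH 7.6) containing 5mM MgCl2 and 0.01% Tween-20, the GAPDH-coupled PGK reaction proceeded for 60 minutes at room temperature before a single luminescence reading using Kinase-Glo Plus.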
(qHTS replaces the single test concentration by a dilution series.)
Turning to `Nc1ccc(-c2nc3ccc(-c4nc5ccc(N)cc5[nH]4)cc3[nH]2)cc1`, the Potency entry is “inactive”.

`CCC(=O)N1CCN(C(=O)c2ccccc2)CC1`: the Potency entry is “inactive”.

Consider `Nc1ccc(N2C(=O)c3ccccc3C2=O)c(Cl)c1`, for which the Potency result was “inactive”.

Regarding `NC(N)=N[C@@H](CCC(=O)O)C(=O)O`, the Potency entry is “inactive”.

For the compound `CC1CCN(CC[C@H]2CCCN2S(=O)(=O)c2cccc(O)c2)CC1`, the Potency entry was “inactive”.

In the case of `CC(C)Cn1c(=O)n(C)c(=O)c2[nH]cnc21`, the Potency result is “inactive”.

As for `NCCCNCCCCNCCCN`, the Potency result was “inactive”.

Consider `CCCCCCCCCC[Si](C)(C)CCC(=O)NC(Cc1ccc(C)cc1)c1ccccc1` (configuration not stated), for which the Potency result is “inactive”.

With `CNc1ncnc2c1ncn2[C@H]1C[C@H](OP(=O)(O)O)[C@@H](COP(=O)(O)O)O1`, the Potency entry was “inactive”.

In the case of `NCCS(=O)O`, the Potency entry was “inactive”.

On to `N=C(N)SCCN`, for which the Potency entry was “inactive”.

Regarding `NC1(C(=O)O)CC1`, the Potency entry was “inactive”.

Regarding `O=C(O)c1cc(=O)cc(C(=O)O)[nH]1`, the Potency result was “inactive”.

For `c1ccc(C2CN3CCSC3=N2)cc1` (configuration not stated), the Potency result is “inactive”.

The target of the next test is phosphoglycerate mutase (Leishmania major) (UniProt Q4Q090). The test is described as follows: qHTS Validation Assay to Find Inhibitors of Phosphoglycerate Mutase (AID 504548).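 Note: end-point luminescence from Kinase-GloPlus after the PGAM reaction.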 The following applies: biochemical enzyme activity; Potency: inhibition qHTS; series mostly up to 57.5 µM. The method, boiled down: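 Inhibition of L. major PGAM was assessed by Kinase-GloPlus luminescence following a 45-minute room-temperature reaction with enzyme at 1.25nM final.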
phosphoglycerate mutase (Leishmania major), sequence (Q4Q090 1-553): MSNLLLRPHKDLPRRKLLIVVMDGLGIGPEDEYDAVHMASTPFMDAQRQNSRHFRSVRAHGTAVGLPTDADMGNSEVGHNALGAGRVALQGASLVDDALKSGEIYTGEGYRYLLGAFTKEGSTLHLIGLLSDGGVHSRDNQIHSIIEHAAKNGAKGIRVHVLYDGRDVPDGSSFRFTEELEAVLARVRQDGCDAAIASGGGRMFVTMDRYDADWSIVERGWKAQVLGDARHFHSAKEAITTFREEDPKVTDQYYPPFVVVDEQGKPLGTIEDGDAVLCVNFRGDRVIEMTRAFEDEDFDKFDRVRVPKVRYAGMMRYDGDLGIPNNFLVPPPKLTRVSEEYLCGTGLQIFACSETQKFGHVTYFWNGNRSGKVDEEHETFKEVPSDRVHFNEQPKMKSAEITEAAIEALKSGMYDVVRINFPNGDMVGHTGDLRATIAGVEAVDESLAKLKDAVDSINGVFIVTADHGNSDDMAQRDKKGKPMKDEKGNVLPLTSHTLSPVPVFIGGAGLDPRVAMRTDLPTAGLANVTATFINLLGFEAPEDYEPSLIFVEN
As to `O=C(O)CCC(=O)N1CCCC1C(=O)O` (configuration not stated), the Potency result is “inactive”.

Regarding `C=C(C)C1CC=C(C(=O)O)CC1` (configuration not stated), the Potency entry is “inactive”.

On to `NCC(O)C1CCCCCCC1` (configuration not stated), for which the Potency result was “inactive”.

`NC(=O)CNCCC(c1ccccc1)c1ccccc1`: the Potency result was “inactive”.

Turning to `COc1ccccc1N1CCN(CCCNc2c(C)c(=O)n(C)c(=O)n2C)CC1`, the Potency result was “inactive”.

Take `C[C@@]1(C2CCCC2)Cc2cc(OCC(=O)O)c(Cl)c(Cl)c2C1=O`: the Potency result is “inactive”.

Turning to `N[C@@H](CS(=O)O)C(=O)O`, the Potency entry was “inactive”.

Turning to `COC(=O)C(C)(N)Cc1ccc(O)cc1` (configuration not stated), the Potency result is “inactive”.

Consider `O=C(O)/C(=C/c1c(C(=O)O)[nH]c2cc(Cl)cc(Cl)c12)c1ccccc1`, for which the Potency result is “inactive”.

As to `Cn1c(=O)[nH]c2ncn(C)c2c1=O`, the Potency entry was “inactive”.

`CCCCCCCCCCCCCCCCCCOC[C@H](COP(=O)([O-])OCC[N+](C)(C)C)OC`: the Potency result is “inactive”.

For the compound `O=C(O)/C=C/c1ccc(O)c(O)c1`, the Potency result was “inactive”.

As for `N[C@@H](Cc1ccc(O)c(I)c1)C(=O)O`, the Potency result is “inactive”.

As to `NC(=O)c1cc[n+](CC2=C(C(=O)O)N3C(=O)[C@@H](NC(=O)[C@@H](c4ccccc4)S(=O)(=O)[O-])[C@H]3SC2)cc1`, the Potency entry was “inactive”.

Take `O=[N+]([O-])c1cccc2cn[nH]c12`: the Potency entry is “inactive”.

As to `c1ccc2nc(C3=NCCN3)ccc2c1`, the Potency entry was “inactive”.

For the compound `COc1ccccc1N1CCN(CCCCNC(=O)c2ccc3ccccc3c2)CC1`, the Potency result is “inactive”.

Take `O=c1onc2n1-c1cc(Br)ccc1OC2`: the Potency result is “inactive”.

In the case of `CC(C)NC[C@H](O)COc1ccc(CC(N)=O)cc1`, the Potency result is “inactive”.

For the compound `NC(N)=NC(N)=Nc1ccccc1`, the Potency result is “inactive”.

Turning to `C#CCn1c(=O)c2c(ncn2C)n(C)c1=O`, the Potency entry is “inactive”.

Regarding `O=C(OCCN1CCOCC1)C1(c2ccccc2)CCCCC1`, the Potency result was “inactive”.

In the case of `CO/N=C(\C(=O)N[C@@H]1C(=O)N2C(C(=O)O)=C(CSc3nc(=O)c(O)nn3C)CSC12)c1csc(N)n1` (some centres not stated), the Potency result is “inactive”.

Regarding `Nc1ccc(-c2nc3ccc(-c4nc5ccc(N)cc5[nH]4)cc3[nH]2)cc1`, the Potency entry is “inactive”.

For the compound `CCC(=O)N1CCN(C(=O)c2ccccc2)CC1`, the Potency result was “inactive”.

Turning to `Nc1ccc(N2C(=O)c3ccccc3C2=O)c(Cl)c1`, the Potency entry is “inactive”.

With `NC(N)=N[C@@H](CCC(=O)O)C(=O)O`, the Potency entry is “inactive”.

For the compound `CC1CCN(CC[C@H]2CCCN2S(=O)(=O)c2cccc(O)c2)CC1`, the Potency result is “inactive”.

For the compound `Cc1nc(N=Nc2ccc(S(=O)(=O)O)cc2S(=O)(=O)O)c(COP(=O)(O)O)c(C=O)c1O`, the Potency result is “inactive”.

For the compound `CC(C)Cn1c(=O)n(C)c(=O)c2[nH]cnc21`, the Potency result was “inactive”.

Consider `NCCCNCCCCNCCCN`, for which the Potency entry is “inactive”.

As for `CCCCCCCCCC[Si](C)(C)CCC(=O)NC(Cc1ccc(C)cc1)c1ccccc1` (configuration not stated), the Potency result was “inactive”.

For the compound `CNc1ncnc2c1ncn2[C@H]1C[C@H](OP(=O)(O)O)[C@@H](COP(=O)(O)O)O1`, the Potency result is “inactive”.

Take `NCCS(=O)O`: the Potency entry is “inactive”.

For `N=C(N)SCCN`, the Potency entry is “inactive”.

As for `NC1(C(=O)O)CC1`, the Potency entry is “inactive”.

With `O=C(O)c1cc(=O)cc(C(=O)O)[nH]1`, the Potency result was “inactive”.

For the compound `c1ccc(C2CN3CCSC3=N2)cc1` (configuration not stated), the Potency entry is “inactive”.
